From PubChem BioAssay (Tox21)
Inconclusive results are not listed. Where a call stands in place of a potency, no number is given. Active and inactive are the calls of the source. Calls follow the shape of the dose curve; as a rule, active = well fitted cell-killing curve with a large enough effect in the repeat runs; inconclusive = weak or mixed curves, or effect the other way; inactive = no such curve, though single readings can be large or run the other way.

assay: qHTS assay to identify small molecule agonists of the farnesoid-X-receptor (FXR) signaling pathway - cell viability counter screen (AID 743218); conditions: FXR-bla HEK293T viability, CellTiter-Glo luminescence, 16 h; series mostly up to 62.6 µM; also: nearly all actives have a fitted effect of over 45% in size
From the text: U.S. Tox21 Program National Center for Advancing Translational Sciences [NCATS] NIH Chemical Genomics Center [NCGC] U.S. Environmental Protection Agency [EPA] National Institutes of Environmental Health Sciences [NIEHS] National Toxicology Program [NTP] U.S. Food and Drug Administration [FDA] Tox21 Assay Overview: The farnesoid-X-receptor (FXR), a nuclear hormone receptor, is highly expressed in liver, intestine, kidney and adrenal cortex. Natural ligands of FXR are the bile acids (Cholic acid, Chenodeoxy cholic acid etc). FXR is an important regulator of diverse metabolic pathways, including the bile acid homeostasis, lipid and glucose metabolisms. FXR regulates the expression of target genes by binding either as a monomer or as a heterodimer with the retinoid X receptor (RXR). Numerous studies have reported that FXR exerts protective function during cholestasis, diabetes, liver regeneration, and cancer. To identify compounds that activate FXR signaling, GeneBLAzer FXR-UAS-bla HEK 293T cell line (Invitrogen, Carlsbad, CA) containing a beta-lactamase reporter gene under the control of a UAS response element was used to screen the Tox21 10K compound library. The cytotoxicity of the Tox21 compound library against the FXR-bla cell line was tested in parallel by measuring the cell viability using CellTiter-Glo assay in the same wells.
Tox21 Assay Protocol Summary: FXR-bla cells were dispensed at 5000 cells/5uL/well in 1536-well black wall/clear bottom plates using a Multidrop Combi (Thermo Fisher Scientific, Waltham, MA) dispenser. After the assay plates were incubated at 37 C and 5% CO2 for 5 h, 23 nL of compounds dissolved in DMSO, positive controls or DMSO only was transferred to the assay plate by a Pintool station (Kalypsys, San Diego, CA). The assay plates were incubated at 37C for 16 h. After 1 uL of LiveBLAzerTM B/G FRET substrate was added using a Bioraptr Flying Reagent Dispenser (FRD) workstation (Beckman Coulter, Indianapolis, IN), the plates were incubated at room temperature for 2 h, and fluorescence intensity was measured by an Envision plate reader (PerkinElmer, Shelton, CT). For cell viability readout that measures cytotoxicity, 4uL/well of CellTiter-Glo reagent was added into the assay plates using a Bioraptr FRD. After 30 min incubation at room temperature, the luminescence intensity in the plates was measured using a ViewLux plate reader (PerkinElmer).

Row | Compound | Potency
1 | CC(=O)Nc1ccccc1 | inactive
2 | c1ccc2scnc2c1 | inactive
3 | CC(C)c1ccc(S(=O)(=O)O)cc1 | inactive
4 | C=CCNC(N)=S | inactive
5 | CCC(O)OCCCOC (stereo not given) | inactive
6 | O=C(O)c1ccc2c(c1)C(=O)OC2=O | inactive
7 | Cc1ccc(N(C)C)cc1 | inactive
8 | OCCOCCOCCO | inactive
9 | Cc1cc(C)c(C)cc1C | inactive
10 | FC(F)(F)c1ccc(Cl)c(Cl)c1 | inactive
11 | Fc1ccc(Br)cc1 | inactive
12 | C=CCOC(=O)c1ccccc1C(=O)OCC=C | inactive
13 | CC1=C(C)S(=O)(=O)CCS1(=O)=O | inactive
14 | O=c1[nH]nnc2ccccc12 | inactive
15 | N[C@@H](Cc1cc(I)c(Oc2cc(I)c(O)c(I)c2)c(I)c1)C(=O)O | inactive
16 | O=C(O)CCCCCCCCCCC(=O)O | inactive
17 | CC1CCC2CC1C2(C)C (stereo not given) | inactive
18 | CC(C)(C)[C@@H](O)[C@@H](Cc1ccc(Cl)cc1)n1cncn1 | inactive
19 | CN(C)CCC(c1ccccc1)c1ccccn1 (stereo not given) | inactive
20 | COS(C)(=O)=O | inactive

Row | Compound | Potency
21 | CCCCC(CC)COC(=O)CCCCC(=O)OCC(CC)CCCC (stereo not given) | inactive
22 | CN(C)CCCN | inactive
23 | C/C=C1/CC2C=CC1C2 (stereo not given) | inactive
24 | Cc1ccc(S(N)(=O)=O)cc1 | inactive
25 | CC(C)CC(=O)CC(C)C | inactive
26 | Oc1cccc2ccccc12 | inactive
27 | CC(C)(N)CO | inactive
28 | CC(=O)c1ccccc1 | inactive
29 | Cc1cccc(O)c1 | inactive
30 | CCCCCCOCCO | inactive
31 | Cc1occc(=O)c1O | inactive
32 | CC(=O)CC(=O)Nc1ccccc1C | inactive
33 | COc1ccc2cc([C@H](C)C(=O)O)ccc2c1 | inactive
34 | CC1=CCC2CC1C2(C)C (stereo not given) | inactive
35 | Cc1ccc2oc(=O)ccc2c1 | inactive
36 | O=P(OC(CCl)CCl)(OC(CCl)CCl)OC(CCl)CCl | inactive
37 | CCCCCC(N)=O | inactive
38 | O=[N+]([O-])c1ccc(/C=C/c2ccc([N+](=O)[O-])cc2S(=O)(=O)O)c(S(=O)(=O)O)c1 | inactive
39 | O=S(=O)(O)c1ccc2ccccc2c1 | inactive
40 | CC1=CC(=O)NS(=O)(=O)O1 | inactive
